{"source": "paper PMC5540273", "about": "(PLoS ONE, 2017);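 note: KINOMEscan kinase panel screen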", "data": [{"system": "CDK5", "conditions": "concentration: 1 μM, replicates: in singlicate; n = 1", "units": {"%Inh": "%"}, "values": [{"smiles": "COc1cccc(C(=O)Nc2cccc(Oc3ccc4nc(NC(=O)C5CC5)cn4n3)c2)c1", "%Inh": 0}, {"smiles": "Cl.Cl.NCC(NC(=O)c1cc(-c2ccccc2)c(-c2ccnc3[nH]ccc23)s1)c1ccccc1", "note": "(stereo not shown) [GSK1321561]", "%Inh": 0}, {"smiles": "CC(=O)Nc1nc2cnc(Nc3cc(NC(=O)c4cccc(C5(C#N)CC5)c4Cl)ccc3C)nc2s1", "%Inh": 0}, {"smiles": "COc1cccc(NC(=O)NC2CCN(c3ccnc(Nc4cc(OC)c(OC)c(OC)c4)n3)C2)c1", "note": "(stereo not shown) [GSK1379763]", "%Inh": 0}, {"smiles": "COc1cc2c(cc1OCCN1CCNCC1)ncc1c3ccc(C#N)cc3[nH]c21", "%Inh": 3}, {"smiles": "CSc1cccc2c(-c3ccncn3)c(-c3ccc(F)cc3)nn12", "note": "[GW514786]", "%Inh": 0}, {"smiles": "Cn1cc(-c2ccc3c(c2)CCN3C(=O)Cc2cccc(Cl)c2)c2c(N)ncnc21", "note": "[GSK2606590]", "%Inh": 0}, {"smiles": "CCS(=O)(=O)c1ccc(OC)c(Nc2nccc(-c3c(-c4cccc(NC(=O)c5c(F)cccc5F)c4)nn4ncccc34)n2)c1", "note": "[GSK326180]", "%Inh": 0}, {"smiles": "CCn1c(-c2nonc2N)nc2c(C#CC(C)(C)O)ncc(OCCCCN)c21.O=C(O)C(F)(F)F.O=C(O)C(F)(F)F", "note": "[GSK507274]", "%Inh": 0}, {"smiles": "O=C(Nc1cccc(-c2nn3ccccc3c2-c2ccnc(Nc3cccc(C(F)(F)F)c3)n2)c1)c1c(F)cccc1F", "note": "[GSK292658]", "%Inh": 0}, {"smiles": "CN(c1ccc(NC(=O)Nc2cc(C(F)(F)F)ccc2F)cc1)c1ccnc(Nc2ccc(S(N)(=O)=O)cc2)n1", "note": "[GW809893]", "%Inh": 97.1}, {"smiles": "COc1cc(Nc2ncc3c(C)nc(-c4cc5ccccc5[nH]4)n3n2)cc(OC)c1OC", "note": "[GW869516]", "%Inh": 0}, {"smiles": "Cc1ccc(C)c(NC(=O)NC2CCN(c3ccnc(Nc4ccc(F)cc4)n3)C2)c1", "note": "(stereo not shown) [GSK1379720]", "%Inh": 0}, {"smiles": "c1ccc(Oc2ccc(Nc3ccnc4cc(-c5ccc(CNCCN6CCOCC6)o5)ccc34)cc2)nc1", "note": "[GW567145]", "%Inh": 0}, {"smiles": "COc1cc(Nc2nccc(-c3c(-c4cccc(NC(=O)c5c(F)cccc5F)c4)nn4ncccc34)n2)cc(OC)c1OC", "note": "[GSK327238]", "%Inh": 0}, {"smiles": "COc1cc(Nc2nccc(N3CCC(NC(=O)Nc4cccc(C(C)=O)c4)C3)n2)cc(OC)c1OC", "note": "(stereo not shown) [GSK1379753]", "%Inh": 0}, {"smiles": "Cl.Cl.NCC(NCc1ccc(-c2ccnc3[nH]ccc23)s1)c1ccccc1", "note": "(stereo not shown) [GSK1321565]", "%Inh": 0}, {"smiles": "Oc1cc(Nc2ccnc3cc(I)ccc23)ccc1F", "note": "[GW552771]", "%Inh": 0}, {"smiles": "Cc1ccc(C(=O)Nc2ccc(Nc3ccnc4cc(-c5nccs5)ccc34)cc2O)cc1.Cl", "note": "[GW494702]", "%Inh": 0}, {"smiles": "C[C@@H]1CC[C@@H](C(=O)Nc2ccccc2)CN1c1cc(-c2ccc3c(N)n[nH]c3c2)nc(N)n1", "note": "[GSK2286062]", "%Inh": 0}, {"smiles": "Nc1ncc(-c2cccnc2)c2scc(-c3ccc4c(c3)CCN4C(=O)Cc3ccccc3)c12", "note": "[GSK683281]", "%Inh": 9}, {"smiles": "Cl.c1ccc(-c2ccc3c(Nc4ccc5[nH]ccc5c4)ccnc3c2)nc1", "note": "[GW440138]", "%Inh": 0}, {"smiles": "CCn1c(-c2nonc2N)nc2c(C#CC(C)(C)O)nc(OC[C@H](N)c3ccccc3)cc21", "note": "[GSK943949]", "%Inh": 9}, {"smiles": "Cn1cc(-c2ccc3c(c2)CCN3C(=O)Cc2cccc(F)c2)c2c(N)ncnc21", "note": "[GSK2603358]", "%Inh": 0}, {"smiles": "O=C(Nc1cccc(-c2nn3ncccc3c2-c2ccnc(Nc3ccccc3)n2)c1)c1c(F)cccc1F", "note": "[GSK198271]", "%Inh": 0}, {"smiles": "COc1cc(Nc2nccc(-c3c(-c4cccc(NC(=O)c5c(F)cccc5F)c4)nn4ccccc34)n2)cc(OC)c1OC", "note": "[GSK323521]", "%Inh": 28}, {"smiles": "FC(F)(F)c1ccc(/C=C/c2cncnc2Nc2ccc3[nH]c(Cc4ccccc4)nc3c2)cc1", "note": "[GW709199]", "%Inh": 0}, {"smiles": "CC(C)(C)c1ccc2nccc(Nc3cccc(O)c3)c2c1", "note": "[GW856795]", "%Inh": 0}, {"smiles": "CCc1ccc(-c2ccc3c(c2)-c2c(cnn2C)S(=O)(=O)N3C)cc1", "%Inh": 0}, {"smiles": "COc1cccc(C2=C(Nc3ccc(Cl)c(C(=O)O)c3)C(=O)NC2=O)c1", "note": "[SB-390769]", "%Inh": 0}, {"smiles": "NCCCC(NC(=O)c1cc(Br)c(-c2ccnc3[nH]ccc23)s1)c1ccccc1.O=C(O)C(F)(F)F.O=C(O)C(F)(F)F", "note": "(stereo not shown) [GSK1287544]", "%Inh": 6}, {"smiles": "COC(=O)Nc1nc2ccc(Oc3ccc(NC(=O)Nc4cc(C(F)(F)F)ccc4F)cc3)cc2n1C.Cl", "note": "[GW692089]", "%Inh": 0}, {"smiles": "CC(C)c1nc(-c2cccc(NS(=O)(=O)c3c(F)cccc3F)c2F)c(-c2ccnc(Nc3ccc(N4CCOCC4)nc3)n2)s1", "note": "[GSK2008607]", "%Inh": 99.1}, {"smiles": "COCCOCCOc1cc2ncc3c4ccc(C#N)cc4[nH]c3c2cc1OC", "%Inh": 7}, {"smiles": "Fc1ccc(-c2ncn(C3CCNCC3)c2-c2ccnc(Oc3ccc(-c4ccccc4)cc3)n2)cc1", "note": "[SB-245391]", "%Inh": 0}, {"smiles": "c1ccc(-c2cnc3nccnn23)cc1", "note": "[AH20685]", "%Inh": 0}, {"smiles": "COc1cccc(-c2ccc3c(NC(=O)C4CC4)n[nH]c3n2)c1", "note": "[SB-710903]", "%Inh": 0}]}]}
